Many of the other results were omitted from the sample, so hits are more common in it than they were.
S aureus helic: inhibitors of S. aureus replicative helicase, primary screen, biochemical, fluorescence unwinding readout. replicative DNA helicase (DnaC/DnaB), Staphylococcus aureus. purified S. aureus helicase, fluorescence unwinding assay. inhibition, % (no concentration beside the values). 120,000 tested, 0.05% active. AID 485395, 2010; in the data active means inhibition above about 25%, passing the limit was not always enough;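 further: 0% = mean of negative control wells and 100% = mean of positive control wells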
Sa growth inh: S. aureus growth inhibition at 42 and 30 °C, primary screen, LtaS inhibitor project, RN4220, two temperatures; OD600, 20 h, 42 °C; hits give low values; 170,000 tested, 0.53% active; relative growth, % (no concentration beside the values);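 active means relative growth at most 50% at the other temperature and 20+ points below 30 °C, or under 10% at both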
Starred values were filed as active, the others as inactive; . = not tested or not shown; ! = not active in a repeat.

SMILES | S aureus helic | Sa growth inh
CNC(=O)COc1cccc2c1OC(C)(C)C2 | -17 | 116
Cc1cc(C)cc(OC(=O)c2cc(-c3ccc4c(c3)OCCO4)on2)c1 | . | 1.7*
O=C(COC(=O)CC1CCCC1)Nc1nnc(-c2ccccc2)o1 | 2 | 21
CN(C)c1c[nH]c(=O)[nH]c1=O | 5 | 96
Cc1n[nH]c(C)c1CCCOc1ccccc1 | -2 | 8.3*
CC(C)N(C(=O)CSc1nc(O)cc(=O)[nH]1)C(C)C | -10 | 80
CCn1c2ccc(C)cc2c2nc(C)sc21 | 3 | 66
COc1ccc(-c2nc3c(=O)n(C)c(=O)nc-3n(C)n2)cc1OC | -1 | 53
O=C(Nc1nnc(-c2ccccc2)o1)c1ccccc1 | 15 | 0.0*
CCN1/C(=C/c2ccc3ccccc3[n+]2CC)Sc2cc(NC(C)=O)ccc21 | 6 | 101
Cc1ccc2onc(CNC(=O)NC3CCCC3)c2c1 | -22 | 89
S=c1n(CN2CCOCC2)c2ccccc2n1-c1ccccc1 | 20 | 61
Clc1ccc(-c2nc(NCc3ccco3)c3ccccc3n2)c(Cl)c1 | -36 | 52
CN(C)c1ccc(/C=N/n2cnc3ccccc32)cc1 | -10 | 93
O=C(CC(=O)c1ccccc1O)c1ccc(Cl)cc1 | -2 | 1.1*
COC(=O)c1c(C)[nH]c(C(=O)CN(C)Cc2cccc(OC)c2)c1C | 9 | 98
NC(=S)N1CCCC1 | 70 | 94
O=C(Nc1ccccc1)Nc1cccc2ccccc12 | 8 | 99
Cc1ccccc1NS(=O)(=O)C(F)(F)F | -16 | 93
CC(=O)NCCCCCCNC(C)=O | . | 21*
O=S(=O)(c1ccccc1)c1nc(-c2ccc(F)cc2)oc1NCc1ccccc1 | . | 121
Clc1ncnc2sccc12 | -1 | 98
Cc1occc1C(=O)N=Nc1cc(C(C)(C)C)c(O)c(C(C)(C)C)c1 | 7 | 1.4*
Oc1nc2c(Cl)c(Cl)c(Cl)cc2o1 | 30 | -1.2*
Cc1nc(-c2ccccn2)nc(SCc2ccccc2)c1Cl | . | 19*
SMILES | S aureus helic | Sa growth inh
Cc1nc(-c2ccccn2)nc(SCC(=O)c2ccccc2)c1Cl | . | 106
Oc1c(CN2CCOCC2)ccc2ccccc12 | 3 | 107
Oc1c(C(c2ccc(F)cc2)N2CCCCC2)ccc2cccnc12 (configuration not stated) | -10 | 103
CC(C)(C)c1cc(C(c2ccc(O)cc2)N2CCOCC2)cc(C(C)(C)C)c1O (configuration not stated) | 15 | -1.3*
Cc1cc(F)c(F)cc1C(=O)N1CCN(C)CC1 | 7 | 108
CCCSc1ncc(Cl)c(C(=O)Nc2ccc(S(=O)(=O)N(C)c3ccccc3)cc2)n1 | . | 105
Fc1ccc(Nc2nc3nonc3nc2Nc2ccccc2F)cc1 | 17 | -0.6*
c1ccc(-c2cccc(-c3ccccn3)n2)nc1 | 12 | 2.4*
Cc1ccc(C(=O)OCC(=O)N2CCCC2)c(O)c1 | -5 | 88
O=C(Oc1c(C(=O)c2ccccc2)sc2ccccc12)c1ccco1 | 6 | 1.7*
O=C(CCN1C(=O)c2ccccc2C1=O)Oc1ccc(Cl)cc1 | 4 | 114
C[C@]12CC=C(C#N)[C@@]1(C)CC=C2C#N | -13 | 97
CCOC(=O)c1cc2c(=O)n3cccc(C)c3nc2n(C2CCCC2)c1=N | 0 | 96
CCOc1ccc(-n2c(N)c3c(N)nc(N4CCOCC4)c(C#N)c3c(C#N)c2=S)cc1 | -6 | 92
COc1ccc(Cc2nnc(C(=O)N3CCN(c4ccccc4OC)CC3)o2)cc1OC | 7 | 102
COc1cccc2c1CCN(Cc1cccc(C)c1)C2=O | -2 | 5.1*
CCN1C(=O)c2ccc(C(=O)Nc3cc(OC)c(OC)cc3C(=O)O)cc2C1=O | 5 | 98
CCOC(=O)CC(N)=S | 0 | 111
CN(Cc1ccccc1)S(=O)(=O)c1ccc(NC(=O)c2nc(S(C)(=O)=O)ncc2Cl)cc1 | 9 | 6.2*
CCOc1ccc(CNC(=O)c2ccc(CS(=O)Cc3ccc(Cl)cc3)o2)cc1 (configuration not stated) | . | 111
S=c1[nH]nc(-c2ccc3c(c2)OCO3)o1 | 8 | 36*
O=C(Cc1ccc(F)cc1)N1CCC(c2nc3c(nnn3Cc3ccc(F)cc3)c(=O)[nH]2)CC1 | . | 57
O=C(O)c1cccc(Oc2cccc(C(F)(F)F)c2)c1 | 7 | 118
Cc1ccc(-c2nc3cccc(C)n3c2Nc2ccc3c(c2)OCO3)o1 | . | 2.2*
CCn1c(Cc2ccccc2)nnc1SCc1ccc(C#N)cc1 | 7 | 96
SMILES | S aureus helic | Sa growth inh
O=C(O)c1cn(C2CC2)c2cc(N3CCNCC3)c(F)cc2c1=O | . | 0.7*!
CN1C(=O)S/C(=C/c2ccc(-c3ccc(C(=O)O)c(Cl)c3)o2)C1=O | 12 | 58
CC(C)COc1cccc(OCC(=O)Nc2cccc(Cl)c2)c1 | 14 | .
CN(C(=O)C(NS(=O)(=O)c1ccc2c(c1)CCC(=O)N2)c1ccccc1)C1CCCCC1 (configuration not stated) | 0 | 98
CCN(C(=O)CSc1nc(C)cc(C)c1C(N)=O)C1CCS(=O)(=O)C1 (configuration not stated) | 6 | -1.2*
COc1ccc(-c2cc(=NC(CC(C)C)C(=O)O)c3cc(C)ccc3o2)cc1 (configuration not stated) | 7 | 92
S=C(S)N1CCCC1 | -5 | 1.7*
O=C(Nc1sc2c(c1C(=O)NCc1cccnc1)CCC2)c1cccs1 | 3 | 105
CN1c2ccccc2N(C)C1c1ccc(O)cc1 | 2 | -1.2*
Oc1c(CN2CCc3ccccc3C2)cc(Cl)c2cccnc12 | -12 | .
Cc1cccc(Nc2cc(=O)[nH]c(=O)[nH]2)c1 | -7 | 69
Cc1ccc(/C=C2\CCCC(CN(C)C)C2=O)cc1 (configuration not stated) | . | -0.2*
Brc1ccccc1-c1nc2ccccc2c2nc3ccccc3n12 | 9 | 111
CC1(C)CC2CC(C)(CN2S(=O)(=O)c2ccc(Cl)s2)C1 (configuration not stated) | -10 | 73
CCCCc1nnc(NC(=O)CC)s1 | 6 | 103
Cc1ccc(NC(=O)c2ccn(C(=O)Nc3cccc(Cl)c3)n2)cc1 | 17 | 45*
OC1CCCN(CC(O)COc2ccc3ccccc3c2)C1 (configuration not stated) | -3 | 97
O=C1NCCN/C1=C\c1ccc2ccccc2n1 | -11 | 87
CCN(CC)C(=O)Oc1ccccc1 | 9 | 114
Clc1ccc(-c2nccc(-c3cc(-c4ccccc4)no3)n2)cc1 | . | 100
O=C(OCc1nnc(-c2ccccc2)o1)c1cccnc1SCc1nnc(-c2ccccc2)o1 | 11 | 18
O=C(NCc1cccc(F)c1)C1CC(O)CN1C(=O)Nc1ccccc1 (configuration not stated) | 5 | 112
